# Most compounds without a hit are left out; they make up all but 4.2% or so of the library.
# Sfp inh – inhibitors of Bacillus subtilis Sfp phosphopantetheinyl transferase | Q9F4F7 | Biochemical Sfp PPTase activity, qHTS | Potency, µM, without a hit: largest response in the series, negative = inhibition, hits mostly inhibitors | hit rate 3.5% among 310,000;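 further: the enzyme is Sfp with the accession as filed and its product quenches rhodamine fluorescence; potency means the concentration at half of the fitted maximal effect; 0% = enzyme reaction without inhibitor and -100% = no enzyme wells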
#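 Buffer: 50 mM Hepes-Na pH 7.6, 10 mM MgCl2, 0.01% Nonidet P-40, 0.01% BSA. Enzyme 15 nM, pre-exposed to compound 15 min; substrates then added and fluorescence change tracked over 30 min.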
# ClpP mod – qHTS Assay for Activators of ClpP. Potency, µM (highest dose often 57.5 µM), for the others: at the highest dose activity change, negative = active. purified B. subtilis ClpP, FRET peptide cleavage, 20 min. hit rate 1.9% among 340,000. ATP-dependent Clp protease proteolytic subunit (Bacillus subtilis (strain 168)), P80244; active means well fitted falling curve with a large enough effect; inconclusive means small, poorly fitted or top-dose-only effect; inactive means no such curve, though single readings can be large or run the other way; further: potency means the concentration at half of the fitted maximal effect; the source files actives as falling curves though it sought activators and does not explain the sign; nearly all actives have a fitted effect of over 65% in size
# Target sequence (P80244 whole entry, looked up): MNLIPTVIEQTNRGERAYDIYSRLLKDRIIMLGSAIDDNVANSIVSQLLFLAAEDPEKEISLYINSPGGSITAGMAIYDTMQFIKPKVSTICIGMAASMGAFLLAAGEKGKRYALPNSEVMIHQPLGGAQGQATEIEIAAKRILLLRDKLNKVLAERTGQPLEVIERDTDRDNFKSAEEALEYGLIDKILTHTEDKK
#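 Purified B. subtilis ClpP, 10 microg/mL final in Tris/HCl pH8 with KCl, BSA, glycerol and Tween-20, cleaved an Abz/nitrotyrosine-quenched decapeptide. Fluorescence (ex 320, em 430) was read at 0 and 20 min at room temperature. Delta was normalized to 5.8 microM ADEP and DMSO/no-enzyme controls.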
# TCR act – activates T cell receptor signaling; primary human leukocytes, anti-CD3, IL-2 HTRF, 48 h; Potency, µM (highest dose often 9.22 µM), without a hit: at the top dose activation of IL-2 secretion, most hits filed as activators; 330,000 tested, under 10 active; further: % of control where 0% means no effect
#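 48 hr co-incubation of compounds, a-CD3 beads and primary human leukocytes; IL-2 quantified homogeneously by HTRF with anti-IL-2 K and d2 conjugates.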
# uPA surface inh – inhibitors of cell surface uPA generation. cell surface uPA generation assay, qHTS. AID 540303. hit rate 0.31% among 330,000. Potency, µM (highest dose often 38.3 µM), for inactives: at the top dose activity change, negative = inhibition, usual class: inhibitors; active means well fitted inhibition curve with a large enough effect; inconclusive means small, poorly fitted or top-dose-only effect; inactive means no such curve, though single readings can be large or run the other way; tested in mouse RAW 264.7 cells; further: potency means the concentration at half of the fitted maximal effect; on the % scale 0 is the no-effect control and ±100 the full control effect; nearly all actives have a fitted effect of over 55% in size
# * = called active by the depositor; ? = inconclusive; . = not tested or not shown; ! = a repeat was not active; [ ] = another dose, or the depositor's remark. Unless noted, the call rests on the fitted dose curve; in most records, active means well fitted curve in the direction sought with a large enough effect; inconclusive means small, poorly fitted or top-dose-only effect, or another doubt; inactive means no such curve, though single readings can be large; an effect the other way counts as inactive or inconclusive.
SMILES,Sfp inh,ClpP mod,TCR act,uPA surface inh
C/C=C\C=C/C(=O)Nc1cccc(C2=NOC3(C2)C[C@@H](C(N)=O)N(C(=O)C2(C)CC2)C3)c1 (some centres undefined),20µM*,-2%,-3%,12%
O=C(O)c1ccc(CNC(=O)C2CCN(S(=O)(=O)c3cccs3)CC2)cc1,.,0%,.,.
CCOC(=O)c1ccc(NC(=O)c2c(N3CCCC3=O)c3cc(OC)ccc3n2C)cc1,.,-8%,.,.
O=C1N=c2ccccc2=C1c1c(O)n(-c2cccc(F)c2)[nH]c1=O,11µM*,6%,-5%[46.1 µM],2%
O=C(NC(=S)Nc1cc(S(=O)(=O)N2CCOCC2)ccc1N1CCOCC1)c1ccco1,10%,2%,13%,.
O=[N+]([O-])c1cccc(-c2csc(N/N=C/c3cccc(O)c3)n2)c1,50µM*,.,-8%,-6%
CCN(CC)CCN(C(=O)c1ccc2ccccc2c1)c1nc2cc3c(cc2s1)OCO3,45µM*,-14%,6%,0%
C=C(C)COc1ccc(-c2nc(N)nc(C)c2-c2ccc(OC)cc2)c(O)c1,-1%,25µM*,1%,8%
COc1ccc(-n2c(N)c(C(=O)NCc3ccco3)sc2=S)cc1,4%,-1%,-3%,4%
COc1cc(C(=S)N2CCOCC2)cc(OC)c1OC(=O)Cc1ccc(F)cc1,45µM*,-3%,7%[46.1 µM],-6%
O=C(Nc1ccccc1)c1nnsc1S(=O)c1ccc(Cl)cc1 (centres undefined),7.9µM*,1%,1%,-11%
O=[N+]([O-])c1cccc(-c2ccc(C(=S)N3CCOCC3)o2)c1,20µM*,.,0%,-6%
O=C(Nc1ccc2nc(-c3ccco3)c(-c3ccco3)nc2c1)N1CCN(c2ccccn2)CC1,20µM*,-11%,0%[46.1 µM],-6%
Cn1c(SCC(=O)N/N=C/c2ccccn2)nnc1-c1ccccc1,45µM*,.,-1%,-3%
CCCCCC(=O)Nc1ccc(S(=O)(=O)NC2=NCCCCC2)cc1,.,4%,6%,4%
CSc1cccc(Nc2cc(C(=O)NCCCN(Cc3ccccc3)C(C)C)c3ccccc3n2)c1,.,35µM*,.,.
CN=Cc1c(NC)nc2c(C)cccn2c1=O,15%,40µM*,-2%,0%
COc1ccc2cc(CCNS(=O)(=O)c3ccc(C)cc3)c(=O)[nH]c2c1,.,4%,.,.
CCOC(=O)c1c(-c2ccc(C)o2)csc1NC(=S)NC(=O)c1cccs1,?,-2%,3%[46.1 µM],0%
Cc1cccnc1NC(=S)NCc1ccco1,16µM*,-1%,-9%,?
Cc1ccsc1C1C(C#N)=C(N)OC2=C1C(=O)CCC2 (centres undefined),56µM*,.,-7%,-1%
CC1=NN(c2ccc(Cl)c(C(=O)O)c2)C(=O)/C1=C\c1ccc(-c2ccc(C(=O)O)cc2)o1,-11%,.,5%,-1%
Cc1ccc(OCC(=O)N(Cc2ccccc2)C2CCS(=O)(=O)C2)c([N+](=O)[O-])n1 (centres undefined),20%,-2%,4%[46.1 µM],-3%
COc1cccc(C(=O)NNC(=O)Cc2csc(N)n2)c1,56µM*,.,-15%,3%
CCOC(=O)Cc1c(C)nc2c(-c3ccccc3)c(-c3ccccc3)[nH]n2c1=O,7%,22µM*,.,.
SMILES,Sfp inh,ClpP mod,TCR act,uPA surface inh
Cc1ccc([N+](=O)[O-])cc1S(=O)(=O)N1CCn2cccc2C1c1ccccc1F (centres undefined),.,-3%,.,.
O=C(NCc1ccc(F)cc1)C(=O)NCC(c1ccco1)S(=O)(=O)c1cccs1 (centres undefined),.,0%,.,.
CCNC(=S)NS(=O)(=O)c1ccccc1,79µM*,1%,-1%,8%
CC(=O)Nc1ccccc1OCc1cc(=O)n2c(C)csc2n1,.,1%,.,.
CC(=O)Nc1cccc(N/C(N)=N/c2nc(C)cc(C)n2)c1,3%,-3%,-3%,-2%
CCC(=O)Nc1cccc(C(=O)/C=C/c2ccccc2)c1,?,16µM*,-3%,-13%
COc1ccc(-c2c(C)nn3c(C(F)(F)F)cc(-c4ccc(C)cc4)nc23)cc1,.,-1%,.,.
Cn1c(N)c(C#N)c2c(c1=S)COC(C)(C)C2,10%,0%,-5%,0%
CCN(CC)C(=O)CSC1=Nc2ccccc2C2=NC(Cc3c[nH]c4ccccc34)C(=O)N12 (centres undefined),50µM*,2%,1%,2%
Oc1ccc(N2CCN(C(=S)NCCc3ccccc3)CC2)cc1,11µM*,2%,4%,-20%
COc1ccc(CNc2nc3nc(C)c(Cl)c(C)n3n2)cc1,11%,.,-5%,6%
C=CCn1c(NS(=O)(=O)c2ccccc2)c(S(=O)(=O)c2ccc(C)cc2)c2nc3ccccc3nc21,40µM*,-1%,-4%[46.1 µM],-1%
Cc1ccc(S(=O)(=O)/N=C(/Nc2cccc(C(=O)O)c2)c2ccccc2)cc1,2%,-1%,2%,3%
O=C1S/C(=C/c2ccc(N3CCOCC3)o2)C(=O)N1Cc1ccc(F)cc1,3.5µM*,-2%,2%,0%
Oc1c(I)cc(I)c2cccnc12,50µM*!,0%,-4%,9%
CNCC(=O)NC(CCCN=C(N)N)C(=O)NC(C(=O)NC(Cc1ccc(O)cc1)C(=O)NC(C(=O)NC(Cc1cnc[nH]1)C(=O)N1CCCC1C(=O)NC(C)C(=O)O)C(C)C)C(C)C (centres undefined),6%,.,.,.
CCCCNc1c(-c2ccc(OC)c(SC(C)CC)c2)nc2ccc(C)cn12 (centres undefined),.,4%,-7%,?
CC1S/C(=N/N=C/c2ccco2)N(Cc2ccccc2)C1=O (centres undefined),32µM*,-1%,6%,?
CN1CCc2c(sc3c2C(=O)NC(c2ccco2)N3)C1 (centres undefined),-9%,28µM*,-1%,.
N#CC1=C2SCN(Cc3ccccc3)CN2C(=O)CC1c1ccc2c(c1)OCO2 (centres undefined),1.8µM*,1%,3%,-4%
NC(=O)c1sc2nc(N3CCCCC3)c3c(c2c1N)CCCC3,?,-28%,-16%,1%
COc1ccc2[nH]c(C)c(CN3CCC(C)CC3)c(=O)c2c1,9%,10µM*,0%,-1%
CCc1ccc(OCC(=O)NC(=S)Nc2ccc(Br)c(C)n2)cc1,9%,-1%,4%,17%
Cn1cc(C(=O)NCc2ccccc2)c(=O)c2cc(S(=O)(=O)N3CCOCC3)ccc21,.,-1%,.,.
C=CCNC(=O)COc1ccc(S(=O)(=O)Nc2ccc(OCC)cc2)cc1,-5%,13µM*,0%[46.1 µM],0%
SMILES,Sfp inh,ClpP mod,TCR act,uPA surface inh
CC(=O)NC(Cc1c(F)c(F)c(F)c(F)c1F)C(=O)NCC(N)C(=O)c1ccccc1 (centres undefined),.,0%,.,.
Cc1cc(-n2c(C)cc(C(=O)CSc3nc(N)cc(=O)[nH]3)c2C)no1,?,-2%,1%,-13%
CCCc1cc(=O)oc2c(CN3CCOCC3)c(O)ccc12,4%,-2%,1%,-5%
O=c1c2[nH]c3ccccc3c2ncn1CCN1CCCCC1,9%,25µM*,8%,-1%
COc1ccc(-c2csc(C(C)(NC(C)=O)c3ccccc3)n2)cc1 (centres undefined),.,2%,.,.
COc1cccc(-c2nnc(-c3ccc(C(F)(F)F)cc3)o2)c1,-1%,-26%,-10%[46.1 µM],4%
COc1ccc(-c2cc3nc(C)n(N)c(=O)c3s2)cc1,-8%,4%,4%,0.71µM*
